Results reported in PubChem BioAssay AID1159580 (chemical genetic matrix, 2015).
Several values for one entry are separate records, joined by “and”; a condition that tells them apart may be missing. Equal values may be shown once. In all, about 5,500 compounds went through this assay and about 2,000 (36%) were called active. About 18% were inconclusive and are not listed. Rule as the data show it: active = normalized growth mostly below about 0.91 (no sharp cut-off); inconclusive = no clear call, values can overlap the other calls; inactive = mostly above about 0.92. Some of the results follow.

Experiment: chemical genetic growth profiling, strain panel (AID 1159580);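 also: tested at 20 µM; growth read once vehicle control cultures reached saturation at 30 °C; 1 = growth at the plate median or of vehicle wells; lower values mean less growth of the strain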
Conditions: S. cerevisiae deletion strains, growth OD

Measured: normalized growth

Cn1cc[nH]c1=S
inactive: locus YAL021C, strain ccr4, hits give low values 0.981 | locus YAL026C, strain drs2, hits give low values 0.99 | locus YAL030W, strain snc1, hits give low values 0.99 | locus YBL061C, strain skt5, hits give low values 0.99 | locus YBR009C, strain hhf1, hits give low values 1.03 | locus YBR021W, strain FUR4, hits give low values 0.991 | locus YBR023C, strain chs3, hits give low values 0.98 | locus YBR171W, strain sec66, hits give low values 0.99 | locus YBR229C, strain ROT2, hits give low values 1.01 | locus YBR231C, strain swc5, hits give low values 1 | locus YBR279W, strain paf1, hits give low values 0.974 | locus YCL011C, strain gbp2, hits give low values 0.967 | locus YCL016C, strain dcc1, hits give low values 0.963 | locus YCL029C, strain bik1, hits give low values 0.976 | locus YCL069W, strain vba3, hits give low values 0.999 | locus YCR088W, strain abp1, hits give low values 0.991 | locus YDL005C, strain med2, hits give low values 0.963 | locus YDL035C, strain GPR1, hits give low values 1.01 | locus YDL040C, strain nat1, hits give low values 0.989 | locus YDL074C, strain BRE1, hits give low values 1.02 | locus YDL101C, strain DUN1, hits give low values 0.996 | locus YDL185W, strain tfp1, hits give low values 0.935 | locus YDL192W, strain arf1, hits give low values 0.971 | locus YDR001C, strain nth1, hits give low values 0.989 | locus YDR069C, strain doa4, hits give low values 1.01 | locus YDR101C, strain arx1, hits give low values 1.02 | locus YDR137W, strain rgp1, hits give low values 0.985 | locus YDR159W, strain sac3, hits give low values 0.974 | locus YDR162C, strain NBP2, hits give low values 1.01 | locus YDR195W, strain ref2 0.99 | locus YDR297W, strain sur2, hits give low values 1.01 | locus YDR318W, strain mcm21, hits give low values 0.968 | locus YDR334W, strain swr1, hits give low values 0.973 | locus YDR335W, strain msn5, hits give low values 1 | locus YDR388W, hits give low values 0.991 | locus YDR392W, strain spt3, hits give low values 0.887 | locus YDR502C, strain sam2, hits give low values 0.993 | locus YEL003W, strain gim4, hits give low values 1 | locus YEL037C, strain rad23, hits give low values 0.98 | locus YEL061C, strain CIN8 (second series), hits give low values 0.984 | locus YEL061C, strain CIN8, hits give low values 0.985 | locus YER015W, strain faa2, hits give low values 0.993 | locus YER016W, strain bim1, hits give low values 0.978 | locus YER110C, hits give low values 0.967 | locus YER111C, strain swi4, hits give low values 0.967 | locus YER155C, strain BEM2 (second series), hits give low values 0.976 | locus YER155C, strain BEM2, hits give low values 1 | locus YER167W, strain BCK2, hits give low values 1 | locus YFR010W, strain ubp6, hits give low values 1.01 | locus YGL078C, strain dbp3, hits give low values 0.956 | locus YGL086W, strain mad1, hits give low values 1.01 | locus YGL167C, strain pmr1, hits give low values 0.992 | locus YGL173C, strain kem1, hits give low values 0.987 | locus YGL227W, strain vid30, hits give low values 1.01 | locus YGL240W, strain doc1, hits give low values 0.981 | locus YGL248W, strain PDE1, hits give low values 1 | locus YGL253W, strain hxk2, hits give low values 0.97 | locus YGR078C, strain PAC10, hits give low values 1 | locus YGR135W, strain pre9, hits give low values 0.938 | locus YGR229C, strain SMI1, hits give low values 1.01 | locus YGR252W, strain gcn5, hits give low values 0.958 | locus YHR013C, strain ard1, hits give low values 0.949 | locus YHR027C, strain rpn1, hits give low values 1 | locus YHR030C, strain SLT2, hits give low values 0.997 and 1.04 | locus YHR079C, strain IRE1 (second series), hits give low values 0.971 | locus YHR079C, strain IRE1, hits give low values 1.04 | locus YHR094C, strain hxt1, hits give low values 0.992 | locus YHR129C, strain ARP1, hits give low values 1.01 | locus YHR142W, strain chs7, hits give low values 0.981 | locus YHR200W, strain rpn10, hits give low values 0.971 | locus YIL066C, strain RNR3, hits give low values 1.01 | locus YIL073C, strain SPO22, hits give low values 0.929 | locus YIL125W, strain kgd1, hits give low values 0.986 | locus YIR030C, strain dcg1, hits give low values 0.964 | locus YJL092W, strain hpr5, hits give low values 1 | locus YJL095W, strain BCK1 (second series), hits give low values 0.988 | locus YJL095W, strain BCK1, hits give low values 0.991 and 1.03 | locus YJL115W, strain asf1, hits give low values 0.988 | locus YJL129C, strain trk1, hits give low values 0.963 | locus YJL134W, strain LCB3, hits give low values 0.999 | locus YJL154C, strain vps35, hits give low values 0.984 | locus YJL164C, strain tpk1, hits give low values 1.02 | locus YJL166W, strain qcr8, hits give low values 1.03 | locus YJL168C, strain set2, hits give low values 0.984 | locus YJL187C, strain SWE1 (second series), hits give low values 1 | locus YJR043C, strain POL32, hits give low values 1.02 | locus YJR066W, strain TOR1, hits give low values 0.991 | locus YJR075W, strain HOC1, hits give low values 0.997 | locus YKL009W, strain mrt4, hits give low values 0.966 | locus YKL068W, hits give low values 0.987 | locus YKL085W, strain MDH1 (second series), hits give low values 0.967 | locus YKL085W, strain MDH1, hits give low values 0.967 | locus YKL160W, strain elf1, hits give low values 0.952 | locus YKL190W, strain CNB1, hits give low values 0.985 | locus YKR001C, strain vps1, hits give low values 0.996 | locus YKR026C, strain gcn3, hits give low values 0.985 | locus YKR091W, strain srl3, hits give low values 0.983 | locus YLL001W, strain dnm1, hits give low values 1 | locus YLL026W, hits give low values 1 | locus YLL041C, strain sdh2, hits give low values 1.01 | locus YLR027C, strain aat2, hits give low values 0.991 | locus YLR039C, strain RIC1, hits give low values 0.879 | locus YLR058C, strain SHM2, hits give low values 1 | locus YLR102C, strain apc9, hits give low values 0.972 | locus YLR113W, strain HOG1, hits give low values 1.03 | locus YLR221C, strain rsa3, hits give low values 1.04 | locus YLR258W, strain gsy2, hits give low values 0.979 | locus YLR262C, strain YPT6 (second series), hits give low values 1.06 | locus YLR262C, strain YPT6, hits give low values 0.995 | locus YLR268W, strain sec22, hits give low values 0.981 | locus YLR320W, strain mms22, hits give low values 0.999 | locus YLR330W, strain CHS5, hits give low values 0.995 | locus YLR342W, strain FKS1 (second series), hits give low values 1.01 | locus YLR342W, strain FKS1, hits give low values 0.97 | locus YLR357W, strain rsc2, hits give low values 0.98 | locus YLR370C, strain arc18, hits give low values 0.978 | locus YLR371W, strain rom2, hits give low values 0.983 | locus YLR384C, strain iki3, hits give low values 0.997 | locus YLR418C, strain cdc73, hits give low values 0.965 | locus YML016C, strain PPZ1, hits give low values 1.01 | locus YML032C, strain rad52, hits give low values 0.994 | locus YML120C, strain ndi1, hits give low values 1.01 | locus YML124C, strain tub3, hits give low values 0.977 | locus YMR058W, strain fet3, hits give low values 0.995 | locus YMR078C, strain ctf18, hits give low values 0.96 | locus YMR125W, strain sto1, hits give low values 0.973 | locus YMR129W, hits give low values 1 | locus YMR205C, strain PFK2, hits give low values 0.984 | locus YMR223W, strain ubp8, hits give low values 0.952 | locus YMR231W, strain pep5, hits give low values 0.981 | locus YMR307W, strain GAS1, hits give low values 1.05 | locus YNL067W, strain RPL9B, hits give low values 0.997 | locus YNL071W, strain lat1, hits give low values 0.989 | locus YNL153C, strain GIM3, hits give low values 1.01 | locus YNL183C, strain NPR1, hits give low values 0.993 | locus YNL209W, strain ssb2, hits give low values 0.979 | locus YNL233W, strain BNI4, hits give low values 1 | locus YNL248C, strain rpa49, hits give low values 0.965 | locus YNL250W, strain rad50, hits give low values 0.964 | locus YNL271C, strain bni1, hits give low values 0.97 | locus YNL298W, strain CLA4, hits give low values 0.946 | locus YNL307C, strain MCK1, hits give low values 0.982 | locus YNL322C, strain KRE1 (second series), hits give low values 0.966 | locus YNR049C, strain mso1, hits give low values 0.998 | locus YNR052C, strain pop2, hits give low values 0.962 | locus YOL006C, strain TOP1, hits give low values 0.987 | locus YOL012C, strain htz1 0.891 | locus YOL147C, strain pex11, hits give low values 0.973 | locus YOR001W, strain rrp6, hits give low values 1.03 | locus YOR061W, strain CKA2, hits give low values 1 | locus YOR069W, strain VPS5, hits give low values 1.01 | locus YOR070C, strain gyp1, hits give low values 0.994 | locus YOR080W, strain dia2, hits give low values 1 | locus YOR083W, strain WHI5, hits give low values 0.922 | locus YOR106W, strain vam3, hits give low values 0.977 | locus YOR136W, strain idh2, hits give low values 0.987 | locus YOR144C, strain elg1, hits give low values 0.986 | locus YOR184W, strain ser1, hits give low values 0.974 | locus YOR231W, strain MKK1, hits give low values 1.04 | locus YOR265W, strain rbl2, hits give low values 0.997 | locus YOR270C, strain vph1, hits give low values 1.07 | locus YOR290C, strain snf2, hits give low values 0.955 | locus YOR316C, strain cot1, hits give low values 0.974 | locus YPL051W, strain arl3, hits give low values 0.98 | locus YPL055C, strain LGE1, hits give low values 0.999 | locus YPL078C, strain atp4, hits give low values 1 | locus YPL106C, strain sse1, hits give low values 0.965 | locus YPL240C, strain hsp82, hits give low values 1.02 | locus YPL241C, strain CIN2, hits give low values 1 | locus YPL256C, strain CLN2, hits give low values 1.06 | locus YPR119W, strain clb2, hits give low values 0.968 | locus YPR141C, strain kar3, hits give low values 0.977 | locus YPR163C, strain tif3, hits give low values 0.976 | locus YPR167C, strain met16, hits give low values 0.983 | strain wtn01, hits give low values 0.97
